Shown are actives, neighbours in structure and some others; about 1.8% of the full set was active somewhere.
CCHFV vOTU inh – blocks the CCHF virus ovarian tumor domain protease; inhibition, % at 11.5 µM; actives 0.55% (n = 370,000); CCHFV vOTU protease, Pep-AMC fluorescence; in the data active = inhibition above about 30%
DUSP3 inh – DUSP3 (human) phosphatase inhibition | P51452 | inhibition, % at 13.3 µM | recombinant VHR phosphatase, pNPP absorbance | actives 0.52% (n = 290,000) | AID 1654; in the data active = inhibition above about 50%
PrPC surface inh – reduces human prion protein on the cell surface; P04156; cell surface PrPC, TR-FRET read-out; inhibition, % at 13.8 µM; actives 0.43% (n = 370,000); AID 720596; in the data active = inhibition above about 24%
Y pestis TopoI – inhibitors of Yersinia pestis topoisomerase I; Y. pestis Topo-I cleavage product accumulation, plate reader; activity, % at 10 µM; actives 0.064% (n = 360,000); in the data active = activity above about 50%, passing the limit was not always enough
MazF activator – activators of E. coli MazEF toxin-antitoxin RNase. P0AE70. FAM/BHQ RNA-DNA oligo cleavage fluorescence, 5 h. activation, % at 20 µM. actives 0.32% (n = 350,000). AID 504720; in the data active = activation above about 50%
BH1578 lux ind – induces V. cholerae light production without autoinducers; V. cholerae BH1578 lux reporter, luminescence, 6 h; activation, % at 18.7 µM; actives 0.16% (n = 350,000); AID 588436; in the data active = activation mostly above about 9.7%, no sharp cut-off
PrPC confirm – cell surface PrPC inhibition, TR-FRET confirmation; cell surface PrPC level; actives 65% (n = 1,500); shares compounds with PrPC surface inh; AID 743200; inhibition, % at 13.8 µM; in the data active = inhibition above about 25%
LD9 tox – counter-screen for PrPc inhibitors: cytotoxicity in LD9 cells; inhibition, % at 13.8 µM; luminescence viability; shares compounds with PrPC surface inh; actives 29% (n = 1,500); AID 743201; in the data active = inhibition above about 9.5%
Large screens that a line does not name were inactive (follow-up assays come after a bar, where shown).

Nc1c(C(=O)Nc2ccc3c(c2)OCCO3)nnn1CCc1ccccc1	none
CCc1ccc(CCNC(=O)OCCCN2CCC3(CCC(c4ccccc4)CC3)C2=O)cc1 (centres undefined)	none (no result: DUSP3 inh, Y pestis TopoI, MazF activator, BH1578 lux ind)
COc1ccc(NC(=O)c2cccc(-c3ccc(O)cc3)c2)cn1	PrPC surface inh 33 | PrPC confirm inactive | LD9 tox inactive
CCCSc1nnc(-c2ccco2)n1C	none (no result: DUSP3 inh, Y pestis TopoI, MazF activator, BH1578 lux ind)
NC(=O)CSc1nnc2n(-c3ccccc3)c(=O)c3c4c(sc3n12)CCCCC4	PrPC surface inh 51 | PrPC confirm 86 | LD9 tox inactive
C[C@@H]1Cn2cnc(C(=O)N[C@@H](Cc3c[nH]c4ccccc34)C(=O)OC(C)(C)C)c2C(=O)N1	none (no result: DUSP3 inh)
O=S(=O)(Nc1ccncc1)c1cc(Cl)c(Cl)cc1Cl	PrPC surface inh 43 | PrPC confirm inactive | LD9 tox inactive
Cc1ccc(Sc2c(O)c3ccccc3n(C)c2=O)cc1	PrPC surface inh 45 | PrPC confirm 59 | LD9 tox inactive
CC(C)c1ccc(NC2CCCN(C(=O)c3cccc4nccnc34)C2)cc1 (centres undefined)	none
COc1ccccc1C(=O)NC(=S)/C=C1/N(C)c2ccccc2C1(C)C	PrPC surface inh 29 | PrPC confirm 49 | LD9 tox 11
COc1ccc(S(=O)(=O)N2CCCCC2)cc1NC(=O)CSc1ncnc2ccccc12	none
CCC[C@H]1[C@@H](OC(=O)N2CCCC2)CC[C@@]23CCCN2C(=O)CCC[C@@H]13	none (no result: CCHFV vOTU inh, DUSP3 inh, Y pestis TopoI, MazF activator, BH1578 lux ind)
O=C(N[C@H]1CC[C@H](CCNS(=O)(=O)c2ccc(Cl)cc2)O[C@@H]1CO)c1cccc(F)c1	none (no result: DUSP3 inh, Y pestis TopoI, MazF activator, BH1578 lux ind)
N#C/C(=C\c1cn(CCOc2ccccc2F)c2ccccc12)C(=O)NCc1cccs1	none
Cc1cccc(-c2cccc(NC(=O)C3CCCN(C(=O)c4csc(C)n4)C3)c2)c1 (centres undefined)	none
COC(=O)c1cccc(Nc2c3c(nc4ccccc24)CCC3)c1	PrPC surface inh 29 | PrPC confirm 30 | LD9 tox 12
NS(=O)(=O)c1ccc(CCNC(=O)CSc2ncnc3ccccc23)cc1	PrPC surface inh 27 | PrPC confirm 45 | LD9 tox inactive
CC1CCCCN1CCNC(=O)CN1C(=O)CSc2ccc(S(=O)(=O)N3CCCCC3)cc21 (centres undefined)	none
Cc1nc2ccccc2c2oc(C(=O)N3CCN(C4CCCCC4)CC3)cc12	PrPC surface inh 26 | PrPC confirm inactive | LD9 tox 15
CCCCOC(=S)NC(=O)c1sc2ccccc2c1Cl	PrPC surface inh 43 | PrPC confirm inactive | LD9 tox inactive
CN(Cc1cccs1)C(=O)CNC(=O)c1ccco1	none
NC(N)=NS(=O)(=O)c1ccc(NC(=S)NC(=O)c2sc3ccccc3c2Cl)cc1	PrPC surface inh 36 | PrPC confirm 77 | LD9 tox inactive
O=C(Cc1ccccc1)OCn1nnc2ccccc2c1=O	PrPC surface inh 37 | PrPC confirm inactive | LD9 tox inactive
Cc1nc(SCC(=O)Nc2cc(C(N)=O)cc(C(N)=O)c2)c2c(C)c(C)sc2n1	PrPC surface inh 85 | PrPC confirm 94 | LD9 tox inactive
CC(O)CC(=O)OC[C@]12CC[C@H]3[C@@](C)(CC[C@H]4C(C)(C)CCC[C@]34C)[C@@H]1CC(C1=CC(=O)OC1O)O2 (some centres undefined)	PrPC surface inh 34 (no result: DUSP3 inh, MazF activator) | PrPC confirm 26 | LD9 tox 64
O=c1[nH]c(=S)[nH]c2nc(-c3ccccc3)cnc12	none (no result: DUSP3 inh)
CC(=O)c1sc(NC(=O)C(C)(C)C)nc1C	PrPC surface inh 26 | PrPC confirm 27 | LD9 tox inactive
C=C1C(C)C2C(Cc3ccccc3)NC(=O)C23OC(=O)/C=C/C(O)CCCC(C)C/C=C/C3C1O (centres undefined)	PrPC surface inh 26 (no result: DUSP3 inh) | PrPC confirm inactive | LD9 tox 14
Nc1c(C(=O)Nc2ccc3c(c2)OCCO3)nnn1Cc1cccc(Br)c1	PrPC surface inh 29 (no result: DUSP3 inh) | PrPC confirm inactive | LD9 tox inactive
Cn1cccc1/C=N\NC(=O)Cc1ccc(Br)c2ccccc12	PrPC surface inh 31 (no result: BH1578 lux ind) | PrPC confirm 35 | LD9 tox inactive
